# Reference: PubChem BioAssay AID2685 (National Center for Advancing Translational Sciences (NCATS), 2010)
# Hit rate of the full screen: of about 320,000 compounds, about 2,100 (0.66%) were called active. Roughly 53% stayed inconclusive and do not appear here. Calls follow the shape of the dose curve; as a rule, active = well fitted inhibition curve with a large enough effect in the signal ratio, with a control signal flat (not every such curve was filed as active); inconclusive = small, poorly fitted or top-dose-only effect, or effect the other way, or a change in a side signal; inactive = flat fitted curve, though single readings scatter; the % refers to the signal ratio. Many of the other results were omitted from the sample, so actives are more common in it than they were.
# Test: qHTS Assay for Lipid Storage Modulators in Drosophila S3 Cells;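 as to cell number change: cells counted by Cell Tracker Red CMTPX staining in the red channel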; as to lipid storage change, negative = inhibition: % is scaled to controls: 0 for no effect and ±100 for the full control effect
# Settings: BODIPY lipid droplet fluorescence, 18-24 h, cells fed with added oleic acid; cell number change: measured here: cell count max response; series mostly up to 46.1 µM; lipid storage change, negative = inhibition: at the top concentration
# Procedure, shortened: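 Drosophila S3 cells loaded with oleic acid (400 uM, as added) and compounds at several concentrations; lipid droplets imaged by 488-nm laser-scanning cytometry, 500–530 nm intensity and object ratio to cell channel. Percent activity normalized to 20 uM Triacsin C.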
# Potency is read from the fitted curve at half-maximal effect.
Structure (SMILES),"lipid storage change, negative = inhibition",cell number change [%],Potency,outcome
O=C(Cn1cncn1)NCc1cccc2ccccc12,–,-12.1,–,inactive
O=C(NCc1ccc(N2CCCC2=O)cc1)c1ccc(F)cc1,–,1.24,–,inactive
CC(=O)Nc1ccc2oc(-c3ccccc3)nc2c1,10.5% (inactive),17.7,–,–
O=C(CCn1c(=O)[nH]c2ccsc2c1=O)N1CCN(Cc2ccc3c(c2)OCO3)CC1,-1.99% (inactive),–,–,–
CC1=C(C(=O)Nc2ccc(C)cc2)C(c2ccc(N(C)C)cc2)NC(=O)N1 (configuration not stated),9.61% (inactive),-1.82,–,–
COc1ccc(CC(=O)Nc2cccc(S(=O)(=O)N3CCCCC3)c2)cc1,11.3% (inactive),-18.3,–,–
COc1ccc(/C=C/C(=O)OCC(=O)c2c[nH]c3ccccc23)cc1,9.96% (inactive),4.45,–,–
COc1ccc(CNc2nnnn2C)c(OC)c1,–,-2.1,0.651 µM (active),–
COc1cccc(C(=O)OC2CCCN(C)C2)c1 (configuration not stated),–,-20.8,23.1 µM (active),–
O=C(NCCC1=CCCCC1)c1ccc(-n2cncn2)c([N+](=O)[O-])c1,–,-27,–,inactive
Cc1ccc(C)c(OCC(=O)Nc2ccncc2)c1,2.81% (inactive),4.4,–,–
Cc1ccc(Cc2cnc(NC(=O)c3cccs3)s2)cc1,–,-12.1,–,inactive
CC(=O)Nc1cc(NC(C)=O)cc(C(=O)OCC(=O)N2CC(C)OC(C)C2)c1 (configuration not stated),–,-18.5,25.9 µM (active),–
CCN(CC)CCCN1C(=O)C(O)=C(C(=O)c2sc(C)nc2C)C1c1ccc(C)o1 (configuration not stated),0.201% (inactive),0.178,–,–
COC(=O)/C=C1\SC(=Nc2ccccc2)NC1=O,-66.9% (inactive),10.6,–,–
CSC1=NNC(c2ccc(C(C)(C)C)cc2)=NN1,3.5% (inactive),21,–,–
O=C(NC(=S)NCc1cccnc1)c1cc2ccccc2o1,4.99% (inactive),-19.5,–,–
CN(C)S(=O)(=O)c1ccc2c(c1)/C(=C/c1cc3c([nH]1)CCCC3)C(=O)N2,–,2.43,5.17 µM (active),–
O=C(Nc1ncc(Cc2cccc(C(F)(F)F)c2)s1)C1CCCO1 (configuration not stated),-2.84% (inactive),-4.39,–,–

Structure (SMILES),"lipid storage change, negative = inhibition",cell number change [%],Potency,outcome
O=C(CN1C(=O)S/C(=C/c2ccc(N3CCOCC3)cc2)C1=O)N1CCOCC1,-1.55% (inactive),13.3,–,–
Cn1c(C(=O)NCC2CCCO2)cc2oc3ccccc3c21 (configuration not stated),–,-14.1,0.58 µM (active),–
CC1CC(C)CN(C(=O)CNC(=O)c2sc3ccccc3c2Cl)C1 (configuration not stated),–,-1.35,1.46 µM (active),–
CCN(C(=O)CSc1nnc(COc2ccccc2F)n1N)C1CCS(=O)(=O)C1 (configuration not stated),–,–,–,inactive
Cc1cccc(CS(=O)(=O)c2ncc(Cl)c(C(=O)NCc3ccc4c(c3)OCO4)n2)c1,–,–,6.51 µM (active),–
CCCOc1ccc(/C=C/C(=O)N2CCN(c3ccccn3)CC2)cc1,19.3% (inactive),-20.8,–,–
O=C(CC1Sc2ccccc2NC1=O)Nc1cccc(-c2nnc3n2CCCCC3)c1 (configuration not stated),1.89% (inactive),4.38,–,–
CC1(C)CC(NC(=O)c2cc(S(=O)(=O)N3CCOCC3)c(Cl)cc2Cl)CC(C)(C)N1,–,-3.63,–,inactive
CNC(=S)Nc1cc(C(=O)N2CCCC2)ccc1N1CCCC1,5.95% (inactive),-7.02,–,–
CNC(=O)NNC(=O)c1onc(-c2c(Cl)cccc2Cl)c1C(=O)OC,–,19.9,–,inactive
C=CCn1c(CCNC(=O)c2ccc(Cl)c(Cl)c2)nnc1SCCOc1ccc(OC)cc1,2.78% (inactive),-3.68,–,–
Cc1cc2occ(CC(=O)NCc3cccs3)c2cc1C(C)C,–,-2.8,1.46 µM (active),–
Cc1ccc(S(=O)(=O)N2CCC(C(=O)NNS(=O)(=O)c3ccc(Cl)cc3)CC2)cc1,-27.5% (inactive),4.8,–,–
Cc1ccccc1Nc1nnc(SCC(=O)Nc2ccccc2[N+](=O)[O-])s1,-4.62% (inactive),-4.61,–,–
COCCNc1nc(-c2ccccc2)nc2ccccc12,3.19% (inactive),-1.08,–,–
O=C(NC(=S)Nc1ccc(S(=O)(=O)Nc2nccs2)cc1)c1ccc(Br)o1,2.23% (inactive),–,–,–
CC12CCC(=O)C=C1CCC1C2C(=O)CC2(C)C1CCC2(O)C(=O)CO (configuration not stated),–,-13.5,16.4 µM (active),–
CCN(CC)CC(=O)N1CCCC(N2CCN(c3cccc(C(F)(F)F)c3)CC2)C1 (configuration not stated),–,21,–,inactive
COc1ccccc1CN1CCN(C(CC(C)C)c2nnnn2Cc2cccs2)CC1 (configuration not stated),–,–,–,inactive

Structure (SMILES),"lipid storage change, negative = inhibition",cell number change [%],Potency,outcome
CCOC(=O)Cc1csc(SCC(=O)Nc2cccc(Cl)c2)n1,–,13.5,–,inactive
CC(C)C[C@@H](CSc1ccc(Br)cc1)N1CCN(C)CCC1=O,14.2% (inactive),-4.06,–,–
CC(C)(C)CNC(=O)[C@]1(C)CCC[C@@]2(C)C3CC[C@@]4(C)C[C@]3(CCC21)CC4=O (some centres not stated),7.09% (inactive),-13.8,–,–
Cc1csc(NC(=O)c2ccc3ccccc3n2)n1,–,7.3,–,inactive
CCC(C)[C@@H](N)C(=O)N/N=C/c1cccc2nccnc12 (some centres not stated),-5.79% (inactive),-7.62,–,–
CCN(CC(=O)Nc1ccc(OC)cc1)C(=O)CCc1nc2ccccc2c(=O)[nH]1,–,-4.18,–,inactive
COc1ccccc1NC(=O)c1ccc2nsnc2c1,–,21.1,3.66 µM (active),–
CCOc1cc(N2CCOCC2)c(OCC)cc1NC(=O)Cn1[nH]c(=O)c2ccccc2c1=O,5.54% (inactive),7.32,–,–
COc1ccc(/C=N/Nc2nnc(-c3ncc[nH]3)c3ccccc23)cc1,-8.98% (inactive),-1.94,–,–
O=C(O)/C=C/C(=O)NC1CCC(CC2CCC(NC(=O)/C=C/C(=O)O)CC2)CC1 (configuration not stated),–,16.5,–,inactive
O=C(O)CCCC(=O)Nc1ccc(N=Nc2ccccc2)cc1,–,17,–,inactive
O=C(N/N=C/c1ccc([N+](=O)[O-])cc1)c1ccc2nc[nH]c2c1,6.51% (inactive),-15.6,–,–
COc1ccc(CNC(=O)C(c2ccccc2F)N(C(=O)c2csnn2)C2CC2)cc1 (configuration not stated),16.9% (inactive),9.27,–,–
COc1ccc(-c2csc3ncnc(N4CCN(c5ccc(OC)cc5)CC4)c23)cc1,–,11.5,–,inactive
Cc1ccc2c(COC(=O)c3ccccc3Cl)cc(=O)oc2c1,–,0.403,1.64 µM (active),–
CC(NC(=O)c1ccc(Br)cc1)C(=O)NC1=NCCS1 (configuration not stated),-5.54% [at 9.22 µM] (inactive),5.62,–,–
CC(NC(=O)CN(C1CCCCC1)S(C)(=O)=O)c1ccccc1 (configuration not stated),-21.2% (inactive),-4.99,–,–
Cn1c(=O)c2c(SCC(=O)NCc3ccco3)nc(-c3ccccc3Cl)nc2n(C)c1=O,–,-20.7,8.91 µM (active),–
